# Assay results: PubChem BioAssay AID540317 (National Center for Advancing Translational Sciences (NCATS), 2011)
# Screen size: about 390,000 compounds; about 2,200 (0.56%) were called active. Inconclusive results (about 3%) are left out. This excerpt belongs to a sample that is enriched for actives. Unmarked numbers belong to inactive results. The call rests on the fitted dose curve; in most records, active means well fitted inhibition curve with a large enough effect; inconclusive means small, poorly fitted or top-dose-only effect; inactive means no such curve, though single readings can be large or run the other way.
# Target: Chromobox protein homolog 1 (Homo sapiens) (UniProt P83916)
# Assay: HTS for Inhibitors of HP1-beta Chromodomain Interactions with Methylated Histone Tails; further: nearly all actives have a fitted effect of over 70% in size
# Conditions: AlphaScreen HP1-beta / biotin-H3K9me3 peptide binding; series mostly up to 114 µM; activity change, negative = inhibition: at the top concentration
# Text: As our understanding of epigenetics expands, it is becoming clear that players in this field are potential targets for drug development. This area of epigenetic therapy has established applications for the treatment of cancer and neurological diseases. We have been involved in this field for a number of years and have performed high-throughput screens to identify the first small molecule inhibitors of protein methyltransferases. These methyltransferases target multiple substrates, and thus regulate many arms of an epigenetic pathway. The methylation of different substrates often generates docking sites for effector proteins that harbor binding domains (chromo, tudor, PHD, MBT and ANK repeats). It has been proposed that the binding sites generated for different proteins by these post-translational modifcations mediate downstream effects on chromatin. Consistent with this theory, di- and tri-methylation of histone H3K9 facilitates the binding of heterochromatin protein HP1. The HP1 protein harbors a chromodomain that is responsible for the methyl-dependent interaction between HP1 and lysine 9 of histone H3. HP1 was first described in flies as a heterochromatin associated protein that can regulate gene silencing. It harbors a chromodomain that binds H3K9me3. In addition, it harbors a chromoshadow domain that interacts with a large number of proteins that are involved in heterochromatin formation and gene repression. There are three highly related HP1 isoforms. All three variants are associated with pericentric heterochromatin and it is not clear whether they have specific or redundant functions. MPP8 is also involved in the repression of gene in euchromatic regions (unpublished data) and like HP1 its chromodomain binds H3K9me3. MPP8 harbors an ankyrin repeat region that is likely involved in binding and recruiting interacting proteins with transcriptional repressive function, much like the chromoshadow domain of HP1 does. We hypothesize that by inhibiting specific protein-protein interactions we will be able to develop compounds that block a single arm of an epigenetic pathway. The specificity attained by blocking a single protein-protein interaction will be far greater than that attained by blocking the enzyme that regulates one of many interactions. Low-affinity protein-protein interactions (Kd in the single- to double-digit micromolar range) such as those discussed here have been very difficult to assay by traditional techniques such as fluorescence polarization or fluorescence resonance energy transfer. We have developed a sensitive chemiluminescence-based assay (Quinn, et al. 2009), which serves as the starting point for this project. The following is a validation assay to identify lead compounds that can block methyl-dependent protein-protein interactions (specifically HP1-beta), which can be used as probes to analyze these methyl-driven interactions and perhaps even developed into targeted epigenetic therapies. NIH Chemical Genomics Center [NCGC] NIH Molecular Libraries Probe Centers Network [MLPCN] MLPCN Grant: DA031087 Assay Submitter (PI): Mark Bedford, University of Texas, Medical Anderson Cancer Center, TX
# To each well, 2 uL of HP1-beta protein (final 50 nM) and 1 uL biotinylated histone peptide trimethylated at Lys9 [b-H3(1-18)K9me3] (final 50 nM) was added in 1x PBS buffer, pH 7.4, containing 0.01% Tween-20 using a nanoliter dispenser. Formation of a protein-peptide complex proceeded at room temperature for 30 min. A Kalypsys pin-tool was employed to transfer 23 nL of library compound solution in DMSO to each well. Aurintricarboxylic acid (ATA) was used as an intraplate control with a 12-point titration in duplicate. Following a 30 min incubation of the protein-peptide complex with compounds at room temperature, a mixture of 40 ug/mL each streptavidin-coated donor and nickel chelate acceptor AlphaScreen beads (final 10 ug/mL) was added in a 1 uL dispense for a final volume of 4 uL. […]
# Potency means the concentration at half of the fitted maximal effect.
# Chain of Chromobox protein homolog 1 (Homo sapiens) (P83916 whole entry, looked up): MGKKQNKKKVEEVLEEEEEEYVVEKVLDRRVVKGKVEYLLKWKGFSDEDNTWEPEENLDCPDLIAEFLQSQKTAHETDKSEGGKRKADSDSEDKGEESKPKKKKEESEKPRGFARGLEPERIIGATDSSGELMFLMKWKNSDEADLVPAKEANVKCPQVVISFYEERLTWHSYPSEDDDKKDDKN
SMILES,"activity change, negative = inhibition",Potency
O=C(COc1ccccc1[N+](=O)[O-])NC1CC1,39.7%,–
OCCNc1ncnc2oc(-c3ccco3)c(-c3ccco3)c12,-0.766%,–
COc1cc(OC)c2c(c1C(CCN1CCCCC1)c1ccc(N(C)C)cc1)OC(=O)CC2c1ccc(N(C)C)cc1 (stereo not drawn),-26%,–
CN(C)c1ccc(S(=O)(=O)NCC(=O)NCC2CCCCC2)cc1[N+](=O)[O-],-11.4%,–
CC(C)C12CN3CC(C(C)C)(CN(C1)C3c1ccc(OCc3ccccc3)cc1)C2=O (stereo not drawn),4.34%,–
COc1ccc(-c2ccc(C3C4C=CCCC4(C)C(=O)N3Cc3ccccc3)c(F)c2)cc1OC (stereo not drawn),14.5%,–
COc1ccc(OCc2n[nH]c(=S)n2N)cc1,–,10 µM (active)
CCOc1ccccc1N(C)C(=O)c1cc2c(s1)-c1ccccc1OC2,26.3%,–
CCC(=O)N1CCc2cc(S(=O)(=O)NC(C(=O)Nc3ccc(C(C)=O)cc3)C(C)C)ccc21 (stereo not drawn),22.5%,–
Cc1ccc(OCC(=O)Nc2ccc(Cl)c(-c3nc4ccccc4[nH]3)c2)cc1C,41.1%,–
O=C(NCC1CC1)C1(C(F)(F)F)C/C(=C\CCO)CCCO1 (stereo not drawn),-2.38%,–
COc1ccc(C(=O)Nc2nonc2-c2ccc(OC)c(OC)c2)cc1Cl,29.6%,–
O=C(CC1SC(N2CCOCC2)=NC1=O)Nc1ccccc1F (stereo not drawn),59.6%,–
O=C(c1cccc(Br)c1)N1CCN(Cc2cc(=O)n3nc(-c4ccccc4)sc3n2)CC1,20.1% [at 57 µM],–
COc1ccc(NC(=O)CN(C)C(=O)c2ccc(NC3CC3)c([N+](=O)[O-])c2)cc1,-5.96%,–
CCC(=O)Nc1cccc(C(=O)OCc2cc(=O)n3nc(CC)sc3n2)c1,27.5%,–
O=C(Nc1ccc(Br)cc1)c1ccc(Br)c(S(=O)(=O)NCc2ccccc2)c1,-11%,–
Clc1cccc(-n2ncc3c(NCCc4ccccc4)ncnc32)c1,97.1%,–
N#C/C(=C\C1=C(N2CCOCC2)C(=C\c2ccccc2)/CC1)C(=O)Nc1ccccc1F,–,7.08 µM (active)
CCc1c(C)sc(NC(=O)C2c3ccccc3Oc3ccccc32)c1C(=O)OC(C)C,22.5%,–
CSc1nc(-c2ccccc2Cl)nc2c1Cc1c(CO)cnc(C)c1O2,14.1%,–

SMILES,"activity change, negative = inhibition",Potency
COc1ccc(C2CC(=O)N(Cc3ccccc3C)c3c2c(C)nn3-c2nc(C)cc(C)n2)c(OC)c1 (stereo not drawn),39.1%,–
CCN(CC)S(=O)(=O)c1cccc(-c2n[nH]c(=S)n2/N=C/c2ccc(C(=O)OC)cc2)c1,–,50.1 µM (active)
CCOc1ccc(CC(=O)NCCc2csc3nc(-c4ccccc4F)nn23)cc1,13.6% [at 57 µM],–
O=C1CSC(=S)N1/N=C/c1ccc(O)c([N+](=O)[O-])c1,–,39.8 µM (active)
CC(=O)Nc1ccc(S(=O)(=O)Nc2ccc(N3CCCCC3)cc2)cc1,–,20 µM (active)
Cc1ccc(CNS(=O)(=O)c2ccc(-c3cc(C(F)(F)F)on3)s2)cc1,48.9%,–
CCCCc1nn2c(=O)cc(COC(=O)c3ccccc3NC(=O)C(C)(C)C)nc2s1,32.6%,–
NC1=NOC(=O)C1C1CCCCC1 (stereo not drawn),–,5.01 µM (active)
Cn1c(CCCOc2ccc(Cl)cc2Cl)n[nH]c1=S,-3.23%,–
Cc1nc(N2CCOCC2)c2c(C(=O)NCc3cccc(Cl)c3)c(C)oc2n1,34.2%,–
Cc1ccc(OCC(=O)Oc2ccccc2[N+](=O)[O-])cc1,20.1%,–
FC(F)(F)C1CCCN(c2nsc3ccccc23)C1 (stereo not drawn),–,3.16 µM (active)
COc1cc2c3c(c1)/C(=C1/SC(=S)NC1=O)C(=O)N3C(C)(C)C=C2C,–,10 µM (active)
Fc1ccc(C(Nc2ccc(Cl)c(C(F)(F)F)c2)c2nnc(-c3ccccc3)o2)cc1 (stereo not drawn),34%,–
COc1ccc(N2C(=O)/C(=C\c3ccco3)N=C2SCC(N)=O)cc1Cl,17.6%,–
CC1CCN(C(=O)c2ccc3c(c2)NC(=O)CN3)CC1,22.1%,–
O=C(Nc1ccccc1Br)c1cc(CN2CCCC2)on1,13.6%,–
COc1ccc(-c2nc(=N)sn2-c2ccccc2)cc1,–,14.1 µM (active)
N#Cc1c(N2CCCCC2)nc(N)c2c(N)nc(SCC(=O)O)cc12,–,35.5 µM (active)
C=CC1=C(C(=O)O)N2C(=O)[C@@H](NC(=O)/C(=N/OCC(=O)O)c3csc(N)n3)[C@H]2SC1,–,14.1 µM (active)
CCc1ccc(OCCCn2c(CCCNC(=O)C3CCCCC3)nc3ccccc32)cc1,27.3% [at 57 µM],–

SMILES,"activity change, negative = inhibition",Potency
COC(=O)C1=C(C)N(c2ccc(C)cc2)/C(=C/c2ccc(O)cc2)C1=O,24.6%,–
C=CCn1c(=S)[nH]c2scc(-c3ccco3)c2c1=O,–,35.5 µM (active)
CCOC(=O)C1CCCN(C(=O)c2ccc(-n3ccc4ccccc43)s2)C1 (stereo not drawn),99.9%,–
CCOc1ccc(S(=O)(=O)c2cn(Cc3ccc(OC)cc3)c3ccc(F)cc3c2=O)cc1,43.2%,–
CCCCC(=O)OC1=CN(Cc2ccccc2)S(=O)(=O)c2ccccc21,107%,–
Cc1ccc(C(=O)NCCSc2c(C)[nH]c3ccccc23)cc1C,8.02%,–
C=CCn1c(CCc2ccc(OC(C)C)cc2)n[nH]c1=S,9.44%,–
O=C(CSc1nc2ccccc2nc1Cc1ccccc1)N1CCCCC1,41% [at 57 µM],–
Cc1cc(NC(=O)CSc2ncc(C(=O)Nc3ccc(Cl)cc3)c(=O)n2C)no1,19.9%,–
CCC(C)c1ccc2oc(-c3ccc(NC(=O)c4cc5ccccc5o4)cc3)nc2c1 (stereo not drawn),5.45%,–
Cc1ccc(C(=O)Nc2ccccc2F)cc1S(=O)(=O)N1CCOCC1,39.4%,–
COc1ccc2c(c1)C(=C(C#N)C#N)C(=O)N2CCc1ccccc1,–,39.8 µM (active)
CC(C)(C)c1ccc(/C=C/C(=O)NC2CCS(=O)(=O)C2)cc1 (stereo not drawn),25.9%,–
Cc1ccc(C)c(N2C(=O)N(Cc3c(F)cccc3Cl)c3ccccc3S2(=O)=O)c1,51.8%,–
CCCOC(=O)c1c(NC(=O)c2cc3nc(-c4ccc(OC)cc4)cc(C(F)(F)F)n3n2)sc2c1CCCC2,5.34%,–
O=C(O)c1ccc2c(c1)N(Cc1ccc(F)cc1)C(=O)c1ccccc1S2=O (stereo not drawn),28.1%,–
COc1ccc(C2/C=C\CN(Cc3ccco3)C(C)C(=O)N2Cc2ccc(F)cc2)cc1 (stereo not drawn),12.8%,–
Cc1noc(C)c1S(=O)(=O)Nc1ccc(C(=O)N2CCN(c3ccc(F)cc3)CC2)cc1,27.9%,–
Cc1c(NC(=O)CCC2CCCCC2)cc(C(=O)N2CCOCC2)cc1[N+](=O)[O-],59.7%,–
CC(C)OC(=O)c1cc(NC(=O)C2C3CCC(O3)C2C(=O)O)cc(C(=O)OC(C)C)c1 (stereo not drawn),38.1%,–
COc1ccc(-c2onc(C)c2C)cc1S(=O)(=O)NCCc1ccccc1,17.1%,–
